Results filed as inconclusive are left out. Active and inactive are the calls of the source. Calls come from the whole dose curve; as a rule, active = well fitted curve in the direction sought with a large enough effect in the repeat runs; inconclusive = weak or mixed curves; inactive = no such curve, though single readings can be large; an effect the other way counts as inactive or inconclusive.
How the values were obtained:
[1] = qHTS RealTime-Glo MT Cell Viability Assay in HepG2 cells - 8 hour (AID 1224873); note: nearly all actives have a fitted effect of over 55% in size
Summary of the method: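 HepG2 cells mixed with RealTime-Glo MT reagents (NanoLuc plus cell-permeant prosubstrate) were seeded at 600 cells/well, incubated 5 h at 37 C/5% CO2, then pinned with compounds in DMSO; nonlytic luminescence tracked viability during 40 h treatment.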

[2] = A CellTox Green Cytotoxicity Assay to monitor cytotoxicity in HEK293 cells - 24 hour (AID 1224875); note: nearly all actives have a fitted effect of over 45% in size; note: potency is the fitted concentration of half-maximal effect
Summary of the method: (§1)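 HEK293 cells premixed with CellTox Green dye were seeded at 600 cells/well and left 5 h at 37 C/5% CO2 before pin transfer of 23 nL compound in DMSO. Fluorescence from dye bound to dead-cell DNA was read during 40 h treatment.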

[3] = A CellTox Green Cytotoxicity Assay to monitor cytotoxicity in HepG2 cells - 16 hour (AID 1224876); note: nearly all actives have a fitted effect of over 45% in size; note: potency is the fitted concentration of half-maximal effect
Summary of the method: (§2)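 HepG2 cells were seeded together with the CellTox Green dye at 600 cells/well, left 5 h at 37 C/5% CO2, then given compounds in DMSO. Fluorescence from dye bound to dead-cell DNA was read repeatedly over 40 h of treatment at 37 C.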

[4] = A CellTox Green Cytotoxicity Assay to monitor cytotoxicity in HepG2 cells - 24 hour (AID 1224878); note: nearly all actives have a fitted effect of over 45% in size; note: potency is the fitted concentration of half-maximal effect
Summary of the method: as §2

[5] = A CellTox Green Cytotoxicity Assay to monitor cytotoxicity in HepG2 cells - 40 hour (AID 1224879); note: nearly all actives have a fitted effect of over 40% in size; note: potency is the fitted concentration of half-maximal effect
Summary of the method: as §2

[6] = A CellTox Green Cytotoxicity Assay to monitor cytotoxicity in HEK293 cells - 32 hour (AID 1224881); note: nearly all actives have a fitted effect of over 40% in size; note: potency is the fitted concentration of half-maximal effect
Summary of the method: as §1

[7] = A CellTox Green Cytotoxicity Assay to monitor cytotoxicity in HepG2 cells - 0 hour (AID 1224882); note: nearly all actives have a fitted effect of over 35% in size; note: potency is the fitted concentration of half-maximal effect
Summary of the method: as §2

[8] = A CellTox Green Cytotoxicity Assay to monitor cytotoxicity in HEK293 cells - 8 hour (AID 1224884); note: nearly all actives have a fitted effect of over 35% in size; note: potency is the fitted concentration of half-maximal effect
Summary of the method: as §1

[9] = qHTS RealTime-Glo MT Cell Viability Assay in HepG2 cells - 16 hour (AID 1224885); note: nearly all actives have a fitted effect of over 50% in size
Summary of the method: (§3)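 HepG2 cells were seeded at 600 cells/well together with NanoLuc luciferase and a cell-permeant prosubstrate, preincubated 5 h at 37 C/5% CO2, then pin-dosed with compounds in DMSO. Nonlytic luminescence from viable cells was read at each time point.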

[10] = A CellTox Green Cytotoxicity Assay to monitor cytotoxicity in HEK293 cells - 16 hour (AID 1224888); note: nearly all actives have a fitted effect of over 35% in size; note: potency is the fitted concentration of half-maximal effect
Summary of the method: as §1

[11] = qHTS RealTime-Glo MT Cell Viability Assay in HepG2 cells - 0 hour (AID 1224889); note: nearly all actives have a fitted effect of over 50% in size; note: potency is the fitted concentration of half-maximal effect
Summary of the method: as §3

[12] = A CellTox Green Cytotoxicity Assay to monitor cytotoxicity in HepG2 cells - 8 hour (AID 1224890); note: nearly all actives have a fitted effect of over 45% in size; note: potency is the fitted concentration of half-maximal effect
Summary of the method: as §2

[13] = qHTS RealTime-Glo MT Cell Viability Assay in HepG2 cells - 32 hour (AID 1224877); note: nearly all actives have a fitted effect of over 55% in size; note: potency is the fitted concentration of half-maximal effect
Summary of the method: as §3

[14] = qHTS RealTime-Glo MT Cell Viability Assay in HEK293 cells - 0 hour (AID 1224880)
Summary of the method: (§4)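 HEK293 cells mixed with RealTime-Glo reagents (NanoLuc plus cell-permeant prosubstrate) at 600 cells/well, preincubated 5 h at 37 C/5% CO2, then given 23 nL compound in DMSO. Nonlytic luminescence from viable cells was read at 0, 8, 16, 24, 32 and 40 h.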

[15] = qHTS RealTime-Glo MT Cell Viability Assay in HEK293 cells - 16 hour (AID 1224872); note: nearly all actives have a fitted effect of over 50% in size; note: potency is the fitted concentration of half-maximal effect
Summary of the method: (§5)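 HEK293 cells were seeded at 600 cells/well together with NanoLuc luciferase and cell-permeant prosubstrate, preincubated 5 h at 37 C/5% CO2, then given compound in DMSO by pintool. Luminescence from viable-cell prosubstrate reduction was read repeatedly over 40 h.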

[16] = A CellTox Green Cytotoxicity Assay to monitor cytotoxicity in HepG2 cells - 32 hour (AID 1224883); note: nearly all actives have a fitted effect of over 50% in size; note: potency is the fitted concentration of half-maximal effect
Summary of the method: as §2

[17] = qHTS RealTime-Glo MT Cell Viability Assay in HEK293 cells - 24 hour (AID 1224886); note: nearly all actives have a fitted effect of over 50% in size; note: potency is the fitted concentration of half-maximal effect
Summary of the method: as §5

[18] = qHTS RealTime-Glo MT Cell Viability Assay in HEK293 cells - 8 hour (AID 1224887); note: nearly all actives have a fitted effect of over 50% in size; note: potency is the fitted concentration of half-maximal effect
Summary of the method: as §4

[19] = qHTS RealTime-Glo MT Cell Viability Assay in HEK293 cells - 40 hour (AID 1224874); details: RealTime-Glo luminescence; max response: stronger effect = lower value; note: nearly all actives have a fitted effect of over 50% in size; note: potency is the fitted concentration of half-maximal effect
Summary of the method: as §4
% is set by controls: 0 for no effect and ±100 for the full control effect.

CCCCCCCCS(=O)C(C)Cc1ccc2c(c1)OCO2 (stereo unspecified)
inactive: Potency [1] | Potency [2] | Potency [3] | Potency [4] | Potency [5] | Potency [6] | Potency [7] | Potency [8] | Potency [9] | Potency [10] | Potency [11] | Potency [12]

Cc1nc(-c2ccc3c(c2)CCN(CCC2CCC(NC(=O)/C=C/c4ccc(F)cc4)CC2)CC3)no1 (stereo unspecified)
inactive: Potency [1] | Potency [2] | Potency [3] | Potency [13] | Potency [4] | Potency [14] | Potency [7] | Potency [9] | Potency [10] | Potency [11] | Potency [12]

C[C@@H]1C[C@H]2[C@@H]3CCC4=CC(=O)C=C[C@]4(C)[C@@]3(Cl)[C@@H](O)C[C@]2(C)[C@@]1(OC(=O)c1ccco1)C(=O)CCl
inactive: Potency [15] | Potency [2] | Potency [3] | Potency [4] | Potency [5] | Potency [14] | Potency [6] | Potency [7] | Potency [16] | Potency [8] | Potency [17] | Potency [18] | Potency [10] | Potency [11] | Potency [12]

O=Cc1cc(O)ccc1Br
inactive: Potency [1] | Potency [3] | Potency [13] | Potency [14] | Potency [7] | Potency [8] | Potency [9] | Potency [18] | Potency [10] | Potency [11] | Potency [12]

CCC1=C[C@@H]2CN(C1)Cc1c([nH]c3ccccc13)[C@@](C(=O)OC)(c1cc3c(cc1OC)N(C)[C@H]1[C@@](O)(C(=O)OC)[C@H](OC(C)=O)[C@]4(CC)C=CCN5CC[C@]31[C@@H]54)C2
active: Potency [15] 23.9 µM | Potency [19] 0.0067 µM
inactive: Potency [2] | Potency [5] | Potency [6] | Potency [7] | Potency [16] | Potency [8] | Potency [10] | Potency [11] | Potency [12]

CCN(C(=O)N(CC)c1ccccc1)c1ccccc1
inactive: Potency [1] | Potency [2] | Potency [3] | Potency [13] | Potency [4] | Potency [5] | Potency [14] | Potency [6] | Potency [7] | Potency [16] | Potency [8] | Potency [10] | Potency [11] | Potency [12]

C/C=C1/C(=O)C[C@H]2[C@@H]3CCC4=CC(=O)CC[C@]4(C)[C@H]3CC[C@]12C
active: Potency [15] 43.5 µM | Potency [5] 43.5 µM | Potency [18] 24.5 µM | Potency [11] 0.435 µM
inactive: Potency [2] | Potency [13] | Potency [6] | Potency [7] | Potency [10] | Potency [12]

CNCc1cc(F)ccc1Oc1ccc(Cl)c(Cl)c1
inactive: Potency [7] | Potency [8]
active: Potency [19] 43.6 µM | Potency [2] 49 µM | Potency [3] 54.9 µM | Potency [13] 54.9 µM | Potency [4] 49 µM | Potency [5] 49 µM | Potency [6] 49 µM | Potency [16] 49 µM | Potency [17] 38.9 µM

OCc1c[nH]c2ccccc12
inactive: Potency [3] | Potency [4] | Potency [14] | Potency [7] | Potency [9] | Potency [11] | Potency [12]

CN1CCC(Nc2ncc3ncnc(Nc4ccc(F)c(Cl)c4)c3n2)CC1
inactive: Potency [1] | Potency [7] | Potency [8] | Potency [10] | Potency [11] | Potency [12]
active: Potency [19] 10.7 µM | Potency [3] 21.3 µM | Potency [4] 23.9 µM | Potency [5] 26.8 µM | Potency [17] 9.52 µM

OCCCCCCCCCCCCBr
active: Potency [19] 11.1 µM | Potency [5] 11.1 µM
inactive: Potency [1] | Potency [2] | Potency [3] | Potency [13] | Potency [4] | Potency [6] | Potency [7] | Potency [16] | Potency [8] | Potency [9] | Potency [18] | Potency [10] | Potency [11] | Potency [12]

CCCC(=O)OC[C@@H](OC(=O)CCC)[C@@H](OC(=O)CCC)[C@H](Cn1c2nc(=O)[nH]c(=O)c-2nc2cc(C)c(C)cc21)OC(=O)CCC
active: Potency [2] 21.3 µM | Potency [3] 19 µM | Potency [4] 21.3 µM | Potency [5] 21.3 µM | Potency [6] 21.3 µM | Potency [7] 16.9 µM | Potency [16] 19 µM | Potency [8] 21.3 µM | Potency [10] 21.3 µM | Potency [12] 19 µM
inactive: max response [19] -24.9% | Potency [11]

CC[C@@]1(O)C(=O)OCc2c1cc1n(c2=O)Cc2cc3c(CN(C)C)c(O)ccc3nc2-1
inactive: Potency [1] | Potency [14] | Potency [9] | Potency [18] | Potency [11]
active: Potency [19] 0.0756 µM | Potency [2] 23.9 µM | Potency [3] 21.3 µM | Potency [4] 10.7 µM | Potency [5] 7.56 µM | Potency [6] 23.9 µM | Potency [7] 23.9 µM | Potency [16] 8.49 µM | Potency [8] 26.8 µM | Potency [17] 0.0849 µM | Potency [10] 26.8 µM | Potency [12] 23.9 µM

CN1CCN(CCC(=O)N2c3ccccc3Sc3ccc(C(F)(F)F)cc32)CC1
inactive: Potency [1] | Potency [14] | Potency [8] | Potency [10]
active: Potency [3] 10.7 µM | Potency [4] 15.1 µM | Potency [5] 21.3 µM | Potency [16] 19 µM
